# Results: PubChem BioAssay (NCATS)
# Experiments:
# [1] = qHTS profiling of the MIPE4 collection as inhibitors of Plasmodium falciparum (3D7) proliferation (AID 743344);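 also: scaled between DMSO vehicle wells and 0.29 µM artemisinin as full inhibition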; settings: P. falciparum 3D7 in erythrocytes, SYBR Green DNA fluorescence, 72 h; at 28.5 µM unless noted
# Summary of the method: (§1)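 Parasite DNA was quantified by SYBR Green I fluorescence (ex 485, em 535 nm) after overnight lysis in saponin/Triton buffer at room temperature. Cultures at 0.3% parasitemia and 2.5% hematocrit were first exposed to compound for 72 h at 37 C; signals were normalised to artemisinin (0.29 uM) and vehicle wells.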
# [2] = qHTS profiling of the MIPE4 collection as inhibitors of Plasmodium falciparum (DD2) proliferation (AID 743345); settings: P. falciparum Dd2 in erythrocytes, SYBR Green DNA, 72 h; at 28.5 µM unless noted
# Summary of the method: as §1
# [3] = qHTS profiling of the MIPE4 collection as inhibitors of Plasmodium falciparum (DD2) proliferation (Rep 2) (AID 743346); settings: P. falciparum Dd2 in erythrocytes, SYBR Green DNA, 72 h; at 28.5 µM unless noted
# Summary of the method: as §1
# [4] = qHTS profiling of the MIPE4 collection as inhibitors of Plasmodium falciparum (HB3) proliferation (AID 743347);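 also: plate controls were DMSO vehicle wells for no effect and artemisinin wells for full effect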; settings: P. falciparum HB3 in erythrocytes, SYBR Green DNA, 72 h; at 28.5 µM unless noted
# Summary of the method: as §1
# [5] = High-throughput drug toxicity screening in the BPDCN cell line Gen2.2 (AID 1224824); settings: Gen2.2 BPDCN cells; at 45.8 µM (top of the series) unless noted;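 also: cells exposed to compounds for 48 h before reading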
# Summary of the method: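 Seed 500 exponentially growing Gen2.2 cells/well; add compounds by pin tool; incubate 48 h, 37 °C, 5% CO2; add CellTiter-Glo, 15 min RT; read luminescence. % activity vs DMSO (100%) and bortezomib (0%).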
SMILES,"parasite growth, % of DMSO control [1]","parasite growth remaining, % of DMSO control (lower = more inhibition) [2]","parasite growth, % of control (lower = inhibition) [3]","growth, % of control [4]","cell viability, % of control (lower = more cytotoxic) [5]"
CCOc1cc2ncc(C#N)c(Nc3ccc(OCc4ccccn4)c(Cl)c3)c2cc1NC(=O)C=CCN(C)C,7.93%,7.24%,12.3%,2.73%,4.27%
c1ccc(CNc2nc(NCc3ccccc3)c3ccccc3n2)cc1,5.75%,7.99%,10.1%,8.52%,6.1%
COc1cc(O)c2c(c1)C1OC1C[C@H](O)[C@H](O)C(=O)C=CC[C@H](C)OC2=O (stereo not given in full),5.71%,10.6%,6.84%,2.42%,3.33%
Cc1ncc(-c2ccnc(Nc3ccc(S(C)(=O)=O)cc3)n2)n1C(C)C,6.84%,19.3%,10.8%,7.75%,6.27%
COc1cc(N2CCC(C(N)=O)CC2)ccc1Nc1nc(N)c(Cl)c(Nc2ccccc2S(=O)(=O)C(C)C)n1,38.7%,37.8%,35.9%,53.9%,147%
COc1ccc(S(=O)(=O)Nc2cccnc2Nc2ccc(O)cc2)cc1,64.8%,94%,85.5%,51.4%,4.34%
C[C@@]12C[C@@]3(O)O[C@@H](O1)[C@]1(COC(=O)c4ccccc4)[C@@H]3C[C@@]12O[C@@H]1O[C@H](CO)[C@@H](O)[C@H](O)[C@@H]1O,90.9%,96.7%,141%,109%,109%
CCc1nc(-c2cccc(C)c2)c(-c2ccnc(NC(=O)c3ccccc3)c2)s1,21.9%,47.6%,49.3%,29.7%,229%
COc1cccc2c1C(=O)c1c(O)c3c(c(O)c1C2=O)C[C@@](O)(C(C)=O)C[C@H]3O[C@H]1C[C@H](N)[C@H](O)[C@H](C)O1,13.5%,5.82%,6.6%,6.78%,3.75%
CCCNC(=O)[C@H]1O[C@H]1C(=O)N[C@H](C(=O)N1CCC[C@@H]1C(=O)OC)C(C)CC (stereo not given in full),88%,94.3%,52.3%,102%,18.6%
O=C1NC(=O)C(=Cc2ccc3nccc(-c4ccncc4)c3c2)S1,6.28%,7.95%,7.98%,3.52%,3.73%
O=C(O)C=Cc1ccc(Cn2ccnc2)cc1,90.5%,100%,96.2%,95.1%,243%
Cc1noc(-c2ccc(CSCCC(=O)O)cc2)c1NC(=O)OC(C)c1ccccc1Cl (stereo not given),41.1%,96%,49.9%,61.1%,157%
Cc1cnc(Nc2ccc(N3CCN(C)CC3)cc2)nc1Nc1cccc(S(=O)(=O)NC(C)(C)C)c1,5.3%,8.81%,12.4%,3.11%,2.75%
O=C(C=CC#Cc1cccc(NS(=O)(=O)c2ccccc2)c1)NO,5.45%,7.17%,8.22%,4.3%,4.86%
C[C@@H](NCc1cc2ccccc2[nH]1)c1cccc2ccccc12,41.8%,83.3%,71.9%,36.4%,171%
Cc1cc(Nc2ncc3c(n2)N(C)C(=O)N(c2cc(NC(=O)c4cccc(C(F)(F)F)c4)ccc2C)C3)n(C)n1,7.35%,15.8%,15.8%,10.8%,11.1%
C[C@H](NCc1ccc(OCc2cccc(F)c2)cc1)C(N)=O,8.15%,6.14%,12.8%,3.17%,13.6%
Cn1cnc(=N)c2[nH]cnc21,5.58%,6.87%,7.19%,3.51%,128%
CCN(CC)Cc1ccc2cc(COC(=O)Nc3ccc(C(=O)NO)cc3)ccc2c1,4.38%,6.93%,6.48%,7.88%,8.65%
CCS(=O)(=O)Nc1ccc2[nH]c(O)c(C(=Nc3ccc(CN4CCCCC4)cc3)c3ccccc3)c2c1,6.54%,7.14%,13.8%,4.28%,2.51%
CC[C@@]1([C@@H]2O[C@@H]([C@H]3O[C@@](O)(CO)[C@H](C)C[C@H]3C)C[C@H]2C)CC[C@H]([C@]2(C)CC[C@]3(C[C@H](O)[C@@H](C)[C@@H]([C@@H](C)[C@@H](OC)[C@H](C)C(=O)O)O3)O2)O1,5.35% [at 9.64 µM],5.25% [at 9.64 µM],9.17% [at 9.64 µM],3.89% [at 9.64 µM],27.8% [at 23.2 µM]
CCOC(=O)C=C[C@H](C[C@@H]1CCNC1=O)NC(=O)[C@@H](CC(=O)[C@@H](NC(=O)c1cc(C)on1)C(C)C)Cc1ccc(F)cc1,22%,98.4%,41.1%,37.6%,74.1%
CNC(=O)c1cccc(-c2ccc3c(N4CCOC[C@H]4C)nc(N4CCOC[C@H]4C)nc3n2)c1,,17.5%,9.01%,5.12%,20.8%
OCCN1C[C@H](O)[C@@H](O)[C@H](O)[C@@H]1CO,,131%,85.5%,97.8%,122%
CC(=O)OC[C@@H]1O[C@@H](n2ccc(=O)[nH]c2=O)[C@H](OC(C)=O)[C@H]1OC(C)=O,,115%,141%,250%,154%
Nc1nc(=O)n([C@H]2CSC(CO)O2)cc1F (stereo not given in full),,,160%,250%,249%
CN(CC(=O)N(Cc1ccc(C2CCCCC2)cc1)c1ccc(C(=O)O)c(O)c1)S(=O)(=O)c1c(F)c(F)c(F)c(F)c1F,,95.9%,53.5%,27.9%,52.5%

SMILES,"parasite growth, % of DMSO control [1]","parasite growth remaining, % of DMSO control (lower = more inhibition) [2]","parasite growth, % of control (lower = inhibition) [3]","growth, % of control [4]","cell viability, % of control (lower = more cytotoxic) [5]"
C[C@H](NC(=O)C(C#N)=Cc1cccc(Br)n1)c1ccccc1,,86.2%,33.4%,22%,5.54%
FC(F)c1nc2ccccc2n1-c1nc(N2CCOCC2)nc(N2CCOCC2)n1,,7.94%,8.19%,3.1%,9.88%
CC[C@H](CC[C@@H](C)[C@H]1CC[C@H]2[C@@H]3CC=C4C[C@@H](O)CC[C@]4(C)[C@@H]3CC[C@]12C)C(C)C,,,,100%,114%
NC(=O)N1CCC(CC(=O)N2CCC([C@H]3c4ncc(Br)cc4CCc4cc(Cl)cc(Br)c43)CC2)CC1,,10.6%,13.1%,9.54%,82.6%
O=C(NC1CC1)c1cccc(-c2ccc3c(NC(=O)C4CC4)n[nH]c3c2)c1,,96.7%,59.5%,63.3%,224%
CCN1CCN(C(=O)N[C@H](C(=O)N[C@@H]2C(=O)N3C(C(=O)O)=C(CSc4nnnn4C)CS[C@@H]23)c2ccc(O)cc2)C(=O)C1=O,,95.9% [at 9.64 µM],57.9% [at 9.64 µM],90.1% [at 9.64 µM],149% [at 15.3 µM]
CC1(C)O[C@@H]2C[C@H]3[C@@H]4CCC5=CC(=O)C=C[C@]5(C)[C@@H]4[C@@H](O)C[C@]3(C)[C@]2(C(=O)CO)O1,,49.3%,7.43%,5.96%,97.8%
CC(C)(O)Cn1c(NC(=O)c2ccc(-c3cn[nH]c3)s2)nc2cc(CN3CCOCC3)ccc21,,7.56%,9.94%,6.36%,7.04%
Cn1cc(-c2cnn3c(N)c(Br)c([C@H]4CCCNC4)nc23)cn1,,10.3%,8.07%,3.69%,8.78%
CN1[C@H]2CC(OC(=O)[C@@H](CO)c3ccccc3)C[C@H]1[C@H]1O[C@H]12 (stereo not given in full),,,,107%,189% [at 23.2 µM]
COc1cccc2c1C(=O)c1c(O)c3c(c(O)c1C2=O)C[C@@](O)(C(=O)CO)C[C@@H]3O[C@H]1C[C@H](N)[C@H](OC2CCCCO2)[C@H](C)O1 (stereo not given in full),,7.89%,7.8%,3.44%,5.53%
CN[C@H]1[C@@H](O)[C@@H]2O[C@@H]3O[C@H](C)CC(=O)[C@]3(O)O[C@@H]2[C@@H](NC)[C@H]1O,,,19.2%,6.56%,9.59%
COc1cc(OC)cc(-c2ccc3ncc4ccc(=O)n(-c5ccc(N6CCNCC6)c(C(F)(F)F)c5)c4c3c2)c1,,5.58%,18.6%,9.36%,13.6%
CCc1c(O)cc(O)c(C(=O)c2ccc(OCCN3CCOCC3)c(OC)c2)c1CC(=O)N(CCOC)CCOC,,12.7%,11.6%,7.26%,4.9%
C#C[C@]1(O)CC[C@@H]2[C@@H]3CCc4cc(O)ccc4[C@H]3CC[C@@]21C,,,54.7%,89.8%,67.3%
C=C[C@@H]1CN2CCC1C[C@H]2[C@H](O)c1ccnc2ccc(OC)cc12 (stereo not given in full),,,15.1%,12.1%,111%
COc1cc([C@@H]2c3cc4c(cc3[C@H](O)[C@H]3COC(=O)[C@@H]23)OCO4)cc(OC)c1OC,,,29.1%,,21.3%
C=CCNC1=C2C[C@@H](C)C[C@H](OC)[C@@H](O)[C@@H](C)C=C(C)[C@H](OC(N)=O)[C@@H](OC)C=CC=C(C)C(=O)NC(=CC1=O)C2=O,,7.22%,9.89%,4.67%,6.66%
NC(=O)c1cccc(-c2cccc(OC(=O)NC3CCCCC3)c2)c1,,,,94.2%,128%
COc1cc(OC)c(C=CS(=O)(=O)Cc2ccc(OC)c(NCC(=O)O)c2)c(OC)c1,,82.7%,77.6%,68.2%,5.33%
CC(C(C)N1CC(=O)NC(=O)C1)N1CC(=O)NC(=O)C1 (stereo not given),,80.3%,105%,98.2%,158%
CC(C=CC(=O)NO)=C[C@@H](C)C(=O)c1ccc(N(C)C)cc1,,7.38%,9.43%,3.58%,2.63%
CS[C@H]1SC[C@@H]2C(=O)N(C)[C@H](C(C)C)C(=O)OC[C@H](NC(=O)c3cnc4ccccc4n3)C(=O)N[C@H](C)C(=O)N(C)[C@@H]1C(=O)N(C)[C@H](C(C)C)C(=O)OC[C@H](NC(=O)c1cnc3ccccc3n1)C(=O)N[C@H](C)C(=O)N2C,,5.94%,7.64%,10.7%,3.67%
NC(=O)Nc1sc(-c2ccc(F)cc2)cc1C(N)=O,,8.68%,9.96%,3.76%,3.62%
CC(C)N(CC[C@H](c1ccccc1)c1cc(CO)ccc1O)C(C)C,,,26.5%,103%,145%
COC1=C(OC)C(=O)C(CC=C(C)CCC=C(C)CCC=C(C)CCC=C(C)CCC=C(C)CCC=C(C)CCC=C(C)CCC=C(C)CCC=C(C)CCC=C(C)C)=C(C)C1=O,,46.1%,131%,97.8%,125%
CCCCCCCN(CC)CCCC(O)c1ccc(NS(C)(=O)=O)cc1 (stereo not given),,83.7%,72%,54%,213%
